NadD inh: inhibitors of S. aureus NadD, primary screen, biochemical, colorimetric, uHTS | Nicotinate-nucleotide adenylyltransferase NadD (Staphylococcus aureus N315) | purified NadD enzyme, colorimetric absorbance read-out | inhibition, % at 20 µM | 0.78% of 360,000 active; in the data active = inhibition above about 26%
Beta2AR agonist: beta2AR agonists driving receptor internalization, primary screen, cell-based, FAP fluorogen, flow cytometry; Beta-2 adrenergic receptor (Homo sapiens), P07550; Am2.2-beta2AR cells; response, % (test concentration not listed); 0.43% of 340,000 active;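 active = response above a set limit, near 3 SD of response in nonfluorescent compounds, cut at about 42% in these data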
Target sequence (P07550 whole entry, looked up): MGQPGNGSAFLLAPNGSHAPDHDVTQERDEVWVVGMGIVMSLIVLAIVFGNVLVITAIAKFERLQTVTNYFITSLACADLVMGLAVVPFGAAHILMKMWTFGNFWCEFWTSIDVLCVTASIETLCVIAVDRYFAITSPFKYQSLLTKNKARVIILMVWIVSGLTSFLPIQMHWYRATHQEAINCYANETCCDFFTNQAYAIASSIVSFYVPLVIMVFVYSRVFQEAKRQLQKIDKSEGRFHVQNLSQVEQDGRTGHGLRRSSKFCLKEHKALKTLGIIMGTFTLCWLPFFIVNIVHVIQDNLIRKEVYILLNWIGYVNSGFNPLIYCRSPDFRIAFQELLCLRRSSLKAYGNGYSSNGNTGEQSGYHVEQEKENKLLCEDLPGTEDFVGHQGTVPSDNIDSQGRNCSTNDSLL
PP1 inh: PP1-alpha phosphatase inhibitors, primary screen, counter-screen for PP5 inhibitor project, biochemical, fluorescence, OMFP substrate, single point. purified PP1alpha. inhibition, % at 6.7 µM. 0.9% of 320,000 active. AID 2235, 2010;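 active = inhibition above the mean inhibition of all tested compounds plus 3 SD, computed separately for each screening campaign, cut at about 15% in these data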
GRK2 inh: compounds blocking aptamer binding on GRK2 – biochemical, human GRK2, bead flow cytometry, HTS, primary screen. Beta-adrenergic receptor kinase 1 (Homo sapiens), P25098. FAM-aptamer displacement from GRK2. inhibition of aptamer binding, % at 10 µM. 0.59% of 330,000 active. AID 488847, 2010;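 active = inhibition of aptamer binding above 40%, roughly 3 SD of noise, on plates passing a quality check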;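 note: median bead fluorescence of bound FAM aptamer so fluorescent compounds give negative values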
Granule exo inh: LAMP-1 surface exposure blockers, TALL-104 cells – cell-based, flow cytometry, MLPCN library, primary screen; TALL-104 LAMP-1 surface exposure; cells stimulated with thapsigargin and PMA; inhibition, % at 10 µM; 0.66% of 360,000 active;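 active = inhibition above about 55%, limit read from the data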
NadD conf: inhibitors of S. aureus NadD, confirmation, biochemical, colorimetric, single concentration. shares compounds with NadD inh. purified S. aureus NadD, colorimetric enzyme assay. inhibition, % at 20 µM. 13% of 2,000 active. AID 624309, 2012; in the data active = inhibition mostly above about 42%, no sharp cut-off; inactive = mostly below about 42%
A number is an active result; - = inactive; . = not tested or not shown. The list is not random: actives were taken first. Their share in the collection is about 2.9%.

SMILES | NadD inh | Beta2AR agonist | PP1 inh | GRK2 inh | Granule exo inh | NadD conf
CCOc1cc(/C=C(\CC(=O)O)c2nc3ccccc3s2)ccc1OCC(=O)Nc1cccc(C(F)(F)F)c1 | 37 | - | . | . | - | -
Cn1c(SCC(=O)c2ccc(-c3ccccc3)cc2)nnc1-c1ccco1 | 32 | - | - | - | - | -
O=C(Nc1cccc(-c2nc3ccccc3s2)c1)c1cc(-n2cnnc2)ccc1Cl | 40 | - | - | - | - | -
COc1ccc(OC)c(NC(=O)COC(=O)CCc2ccc(S(=O)(=O)N3CCOCC3)cc2)c1 | - | - | . | - | - | .
CCOC(=O)C1(Cc2cccc(Cl)c2)CCCN(C(=O)CCNC(C)=O)C1 (centres undefined) | - | - | . | - | - | .
O=C(c1cccc(S(=O)(=O)N2CCN(c3ccc(F)cc3)CC2)c1)N1CCN(c2ccccc2O)CC1 | 38 | - | . | . | - | -
O=C1NC(Cc2ccc(O)cc2)c2nc3ccc(Br)cc3c(=O)n2-c2cc3ccccc3cc21 (centres undefined) | 31 | . | . | . | - | -
COc1cc2c(cc1[N+](=O)[O-])-c1ccc([N+](=O)[O-])cc1C2=NNC(N)=S | 48.2 | . | . | . | - | -
CC1(CCC(=O)O)C(=O)CCC2C1CCC1(C)C2CCC1(C)O (centres undefined) | - | - | . | . | - | .
Cc1ccc2[nH]c(=O)c(C(c3nnnn3Cc3ccccc3)N3CCc4ccccc43)cc2c1 (centres undefined) | 31.6 | - | - | - | - | -
C(=C\c1ccccc1)/C=N/Nc1nc(N2CCCCC2)nc(N2CCCCC2)n1 | 35 | - | - | - | - | -
Cn1c(=O)c2c(nc(CN3CCOCC3)n2CCCO)n(C)c1=O | - | - | - | - | - | .
CCCc1cc(=O)oc2cc(OCC(=O)N3C[C@H]4C[C@@H](C3)c3cccc(=O)n3C4)c(Cl)cc12 | - | - | - | - | - | .
COC(=O)[C@@]12C[C@@H](CC(=O)NCCCCc3ccccc3)C(=O)N(Cc3cccc4ccccc34)C1=CCC(C)(C)C2 | . | . | . | . | - | .
CC1Cc2ccccc2N1CC(=O)NC(=O)NCc1ccco1 (centres undefined) | 32.4 | - | - | - | - | -
O=c1[nH]c(C2CCN(S(=O)(=O)c3ccc4c(c3)OCCO4)CC2)nc2c1nnn2Cc1ccccc1F | 34.1 | - | - | - | - | -
O=C(O)c1cccc(NC(=S)NC(=O)c2ccc(-c3ccc(Cl)cc3)o2)c1 | 38 | - | - | - | - | -
CCn1c(SCC(=O)Nc2ccc(F)cc2)nnc1-c1cnccn1 | - | - | - | - | - | .
O=C(NCc1cccnc1)C1CCN(S(=O)(=O)c2cc([N+](=O)[O-])ccc2Cl)CC1 | - | - | . | - | - | .
COc1ccccc1N1CCN(c2ncc(C(=O)N3CCN(c4cccc(Cl)c4)CC3)c3ccccc23)CC1 | 34.1 | - | - | - | - | -
Fc1ccc2cnc(-c3ccccc3)c(-c3ccc(C(F)(F)F)cc3)c2c1 | - | - | - | - | - | .
COC(=O)Cn1c(=NC(=O)c2sc3ccccc3c2Cl)sc2cc(S(N)(=O)=O)ccc21 | 36.9 | - | 26.2 | - | - | -
Cc1ccc(S(=O)(=O)N2CCN(C(C)C(=O)Nc3ccccc3-c3ccccc3)CC2)cc1 (centres undefined) | - | - | - | - | - | .
O=[N+]([O-])c1ccc(Nc2nc(N/N=C\c3ccc4c(c3)OCO4)nc(N3CCCCC3)n2)cc1 | 45 | - | - | - | - | -
Cc1cccc2c(C(=O)Nn3cnnc3)cc(-c3ccccc3Cl)nc12 | - | - | - | - | - | .
O=c1c2cc(N3CCOCC3)ccc2[nH]c(=S)n1Cc1cccc(Cl)c1 | - | - | - | - | - | .
COc1ccc(N2CCN(C(=O)C3CCCN3S(=O)(=O)c3cccc4nsnc34)CC2)cc1 (centres undefined) | - | - | - | - | - | .
COc1ccc(CSCCNC(=S)Nc2ccccc2)cc1Cl | - | - | - | - | - | .

Screens (PubChem)
